SNCA viab count = GF-AFC viability counterscreen for inhibitors of alpha-synuclein gene (SNCA) expression; HEK-293-SNCA-luc viability, GF-AFC fluorescence, 24 h; Potency, µM (series often up to 57.1 µM), without a hit: at the top dose activity change, negative = cytotoxicity, actives largely listed as cytotoxic; 0.12% of 150,000 active;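 further: potency means the concentration at half of the fitted maximal effect; 0% = DMSO-treated cells and -100% = medium-only wells without cells; nearly all actives have a fitted effect of over 30% in size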
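HEK-293-SNCA-luc cells (1500/well) plated 24 h, then exposed 24 h to a dilution series; GF-AFC added 30 min at 37C, fluorescence 405/540 nm; normalised to medium-only and DMSO wells, Hill fit.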
KDM5B inh = Primary screen for KDM5B Histone Demethylases FDH-coupled qHTS | Potency, µM (titrated, usually from 57.7 µM), actives largely listed as inhibitors | Lysine-specific demethylase 5B (Homo sapiens), Q9UGL1 | AID 1347165, 2019 | KDM5B demethylase, FDH-coupled NADH fluorescence (FDH is formaldehyde dehydrogenase) | 2.6% of 220,000 active; further: potency means the concentration at half of the fitted maximal effect; 0% is about no effect; nearly all actives have a fitted effect of over 70% in size
Target sequence (Q9UGL1 whole entry, looked up): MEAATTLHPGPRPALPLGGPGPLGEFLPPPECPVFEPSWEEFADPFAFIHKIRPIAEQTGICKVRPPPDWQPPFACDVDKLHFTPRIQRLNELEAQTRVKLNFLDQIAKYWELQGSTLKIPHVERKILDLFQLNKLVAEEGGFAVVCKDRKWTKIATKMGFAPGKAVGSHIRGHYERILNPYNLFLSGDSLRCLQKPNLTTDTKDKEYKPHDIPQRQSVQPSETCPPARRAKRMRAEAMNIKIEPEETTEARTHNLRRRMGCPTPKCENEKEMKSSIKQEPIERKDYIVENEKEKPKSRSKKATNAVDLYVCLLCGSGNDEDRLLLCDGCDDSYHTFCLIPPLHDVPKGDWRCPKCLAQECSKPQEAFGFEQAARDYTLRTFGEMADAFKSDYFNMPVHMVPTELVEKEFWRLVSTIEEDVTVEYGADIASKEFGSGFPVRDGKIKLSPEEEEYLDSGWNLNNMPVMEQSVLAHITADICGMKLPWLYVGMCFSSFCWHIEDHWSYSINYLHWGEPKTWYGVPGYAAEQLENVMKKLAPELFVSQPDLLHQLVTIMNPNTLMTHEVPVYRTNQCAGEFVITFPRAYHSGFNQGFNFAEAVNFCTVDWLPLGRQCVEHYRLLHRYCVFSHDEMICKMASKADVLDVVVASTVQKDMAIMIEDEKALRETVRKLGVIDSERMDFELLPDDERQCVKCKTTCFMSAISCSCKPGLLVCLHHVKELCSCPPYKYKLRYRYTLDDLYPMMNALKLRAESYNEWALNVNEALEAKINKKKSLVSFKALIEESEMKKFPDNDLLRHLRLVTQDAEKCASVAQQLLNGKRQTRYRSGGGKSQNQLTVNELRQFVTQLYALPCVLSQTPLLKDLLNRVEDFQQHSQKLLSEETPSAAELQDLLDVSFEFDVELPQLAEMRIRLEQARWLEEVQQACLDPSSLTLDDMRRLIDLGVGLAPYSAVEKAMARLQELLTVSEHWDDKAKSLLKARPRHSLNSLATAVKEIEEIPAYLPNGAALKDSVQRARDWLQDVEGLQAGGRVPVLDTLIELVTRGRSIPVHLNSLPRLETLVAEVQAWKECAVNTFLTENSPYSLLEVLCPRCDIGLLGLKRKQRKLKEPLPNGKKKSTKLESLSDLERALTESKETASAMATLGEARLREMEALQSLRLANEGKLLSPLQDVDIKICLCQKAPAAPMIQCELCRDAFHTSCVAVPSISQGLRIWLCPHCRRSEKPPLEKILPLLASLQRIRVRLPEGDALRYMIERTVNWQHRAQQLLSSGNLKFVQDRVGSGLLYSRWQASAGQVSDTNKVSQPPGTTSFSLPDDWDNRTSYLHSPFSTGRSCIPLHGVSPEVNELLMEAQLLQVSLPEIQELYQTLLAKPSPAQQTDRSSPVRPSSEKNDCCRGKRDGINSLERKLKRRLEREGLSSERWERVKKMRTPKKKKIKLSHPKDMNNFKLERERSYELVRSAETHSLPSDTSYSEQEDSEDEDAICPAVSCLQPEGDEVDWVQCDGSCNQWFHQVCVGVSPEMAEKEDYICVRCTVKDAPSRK
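Measured: NADH fluorescence change, 30 min, RT. System: KDM5BΔAP 200 nM final, H3K4me3 peptide, α-KG, Fe(II), ascorbate, NAD⁺ plus FDH, pH 7.5 HEPES. Compounds: titrated, 10 min pre-incubation with enzyme.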
IP6K1 inh = Primary qHTS assay for small molecule inhibitors of Inositol hexaphosphate kinase 1 (IP6K1); AID 1645851, 2021; 0.81% of 140,000 active; IP6K1 kinase, ADP-Glo luminescence, 2 h; stronger effect = lower value; activity change, % (series mostly up to about 58 µM); Inositol hexakisphosphate kinase 1 (Homo sapiens), Q92551; in the data active means activity change below about -25%; further: on the % scale 0 is the no-effect control and ±100 the full control effect
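ADP-Glo luminescence measures ADP made by human IP6K1 during a 2 h RT reaction with ATP/IP6 (mix at 1.3 mM/130 uM); top library doses 57.5 and 19.1 uM final.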
SNCA expr inh = Primary qHTS assay for inhibitors of alpha-synuclein gene (SNCA) expression; HEK-293 SNCA-luciferase knock-in, luminescence, 24 h; 0.17% of 140,000 active; AID 1671194, 2021; Potency, µM (titrated, usually from 57.2 µM), for inactives: at the highest dose activity change, negative = inhibition, actives largely listed as inhibitors;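 further: potency means the concentration at half of the fitted maximal effect; plate controls were DMSO cells for no effect and cell-free wells for full effect; nearly all actives have a fitted effect of over 45% in size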
Starred values were filed as active, the others as inactive; i = inactive; ? = inconclusive; nt = not tested or not shown; [ ] = remark or other dose. Compounds with a hit are over-represented: about 2.9% of the library has one in this group of screens. Unless noted, the call rests on the fitted dose curve; in most records, active means well fitted curve in the direction sought with a large enough effect; inconclusive means small, poorly fitted or top-dose-only effect, or another doubt; inactive means no such curve, though single readings can be large; an effect the other way counts as inactive or inconclusive.

SMILES	SNCA viab count	KDM5B inh	IP6K1 inh	SNCA expr inh
CNc1ncc(C(=O)N2CCCC3(CCC(=O)N(CCOC)C3)C2)cn1 (centres undefined)	8.3%	28.2µM*	-7.6	-12.8%
CN(C)c1nc(N2CCCCCC2)nc(-n2cnc(SCc3ccccc3)n2)n1	nt	i	nt	nt
O=C1CC(c2noc(-c3ccc(F)cc3)n2)CN1C1CCCCC1 (centres undefined)	2.3%	i	-7.2	1.5%
Cc1nc2c(s1)C[C@]1(C)CCC([C@H](C)C(=O)N3CCOCC3)[C@H](O)[C@H]1[C@@H]2C (some centres undefined)	2.6%[87.6 µM]	i	-9.8	36.5%[87.6 µM]
O=C(CC1(C(=O)O)CCCCCC1)Nc1cccc(CO)c1	nt	i	nt	nt
Cc1ccc(C(=O)Nc2cc3c(cc2C(=O)c2ccccc2)OCCO3)cc1	nt	i	nt	nt
CCn1c(SCC(=O)c2sc3ccccc3c2C)nnc1C1CC1	nt	i	nt	nt
Cc1noc(-c2cn(C3CCCN(C(=O)c4cccc5[nH]ccc45)C3)nn2)n1 (centres undefined)	-2.3%	20µM*	1.1	85.7%
Cc1nc(CCC(=O)NCc2ccc3[nH]c(-c4ccccc4F)c(C)c3c2)n[nH]1	-5.9%	25.1µM*	18.4	113.6%
Cc1noc(-c2cccs2)c1C(=O)NCCCCc1ccccc1	-1.5%	31.6µM*	-10.3	5.3%
Cn1c(=O)c2c(-c3ccccc3)n(CCCO)cc2n(C)c1=O	-13.5%	?	2.2	47.7%
Cc1cnc(NC(=O)c2ccc3c(c2)OCCN(CCC(F)(F)F)C3)s1	-11.3%[87.6 µM]	i	-4.0	71.0%[87.6 µM]
O=C(OCc1ccccc1)N1CCC2(CC1)C(=O)NN=C2c1ccncc1	2.4%	i	1.8	7.5%
CCOc1ccc(CNC(=O)C2(c3ccc(NC(C)=O)cc3)CCCCC2)cc1	-2.8%	i	22.9	-17.0%
CCc1ccccc1N1CC(c2nc3ccccc3n2CCCCOc2ccccc2OC)CC1=O (centres undefined)	2.4%	?	-12.7	21.5%
COc1ccccc1C(=O)NCCC1CCN(C(=O)Nc2cc(F)ccc2F)CC1	6.2%	i	-7.8	-18.5%
O=C(NCc1nnc2cc(-c3nc(C4CC4)no3)ccn12)c1cccc(Cl)c1	-12.2%	14.1µM*	33.4	-23.7%
CCn1ncc(C(=O)N[C@@H]2CN(c3ncccn3)C[C@H]2CN(C)C)c1C	-2.0%	25.1µM*	11.8	-8.7%
Cc1cc(C(=O)NCC2Cn3cccc3CN2Cc2ccccc2)n[nH]1 (centres undefined)	4.2%	31.6µM*	-7.9	103.6%
COCc1ccc2c(c1)c(OC(C)(C)C(=O)NC1CCOCC1)nn2Cc1ccccc1	3.0%[87.6 µM]	28.2µM*	1.8	20.8%[87.6 µM]
Cc1ccc(C)c(OCCn2c(CN(C)C(=O)c3ccco3)nc3ccccc32)c1	nt	i	nt	nt
O=C(Cc1ccccc1)N1CCC(c2n[nH]c(=O)n2-c2ccccc2)CC1	-6.8%	i	-0.6	17.4%
CCCc1noc(CN(C)C(/C=C/c2ccccc2)C(=O)O)n1 (centres undefined)	?	?	3.7	7.8%
Cc1ccc(-n2ncc(C(=O)Nc3ccc4c(c3)OCO4)c2C2CCN(C(=O)OC(C)(C)C)CC2)cc1	-39.7%	?	21.4	-16.8%
CN(Cc1cccnc1)c1ccc2ncc(Nc3ccc(C(F)(F)F)cc3)n2n1	-26.3%[87.6 µM]	25.1µM*	-21.1	?
SMILES	SNCA viab count	KDM5B inh	IP6K1 inh	SNCA expr inh
Cc1ccc(NC(=O)c2ccc(Cn3ccn4nc5c(c4c3=O)CCCC5)cc2)cc1C	-8.4%	25.1µM*	36.1	56.8%
CCc1noc(-c2ccn3c(CNC(=O)c4cc(C)ccc4C)nnc3c2)n1	-10.6%	25.1µM*	-1.4	5.8%
CC(C)CNC(=O)c1ccc2c(c1)C1(CCCN(CC3CC3)C1)CN2C (centres undefined)	-2.5%[87.6 µM]	35.5µM*	17.9	-27.7%[87.6 µM]
COc1ccccc1CNC[C@@H]1C=C(C)[C@H](Cc2nc3c(C)cccc3[nH]2)C[C@H]1C(C)C	35.5µM*	i	5.8	?
COCCNC(=O)C1(C)CN(Cc2ccccc2)Cc2ccc(NCC(C)C)nc21 (centres undefined)	?	?	5.7	?
COc1ncccc1-c1cc(C(=O)NCCN2CCOCC2)c2c(c1)ncn2C	1.0%[87.6 µM]	35.5µM*	10.2	7.7%[87.6 µM]
COC[C@@H]1CN(c2ncccn2)C[C@H]1C(=O)N1CCc2ccccc21	-18.5%	?	7.1	10.7%
Cc1ccc(-c2ccc3nnc(CNC(=O)COc4ccccc4)n3n2)cc1	2.1%	35.5µM*	-3.9	6.6%
Cc1ccc(NC(=O)Cn2ccn3nc(-c4ccc(F)cc4)c(CO)c3c2=O)cc1	6.9%	22.4µM*	-1.8	5.5%
CCc1ccc(CNC(=O)c2cc3c(N4CCSCC4)nc(C)cn3n2)cc1	1.0%	31.6µM*	5.8	-24.4%
O=C(C1CC=CCC1)N1CCC(Cc2nncn2-c2ccccc2)CC1 (centres undefined)	0.7%	i	16.4	?
COc1cc(F)ccc1-c1nc(N2CCOCC2)cc2c1CN(CC(F)(F)F)C2=O	9.4%[87.6 µM]	31.6µM*	7.8	-22.9%[87.6 µM]
O=C(Cc1cccc(Cl)c1)NC1CCN(c2cc(-c3cccs3)[nH]n2)C1 (centres undefined)	-2.8%	3.98µM*	9.9	2.3%
COc1ccc(-c2cc(N3CCC(NC(=O)c4ccc5cc[nH]c5c4)CC3)n[nH]2)cc1	-13.4%	28.2µM*	24.2	-25.6%
CC1(COc2ccccc2)COc2ccc(C(=O)NCCOc3ccccc3)cc2N1 (centres undefined)	-25.5%[87.6 µM]	39.8µM*	1.9	?
O=C(c1cc(C2CC2)[nH]n1)N1CC(F)(F)C[C@H]1c1nc(C2CC2)no1	3.4%	i	0.7	-14.3%
CC(C)NC(=O)c1nc(C(C)(C)C)c2ccccn12	7.1%[87.6 µM]	112µM*	-9.6	2.2%[87.6 µM]
Cc1ccc(Nc2ccnc(N3CCN(C(=O)C(C)(C)C)CC3)n2)cc1	8.2%	nt	-8.4	16.7%
CN(C)CCNC(=O)c1ccc2c(=O)n3c(nc2c1)CCCCC3	5.5%	i	18.0	4.9%
CCC1=C(C(=O)OC)C(c2cccc(OC)c2)N2C(CC(=O)N3CCC(C)CC3)=CSC2=N1 (centres undefined)	-4.6%	i	2.3	-10.8%
COc1ccc(NC(=O)N2CCCC3(C2)Nc2cccnc2NC3=NC2CCCC2)c(C)c1 (centres undefined)	-16.0%	25.1µM*	0.0	-13.6%
Cc1cc(C(F)(F)F)nn1CC(=O)N1CCc2n[nH]c(=O)n2CC1	-8.6%	i	-7.8	-1.3%
Cc1noc([C@@H]2CN(C(=O)c3c[nH]c4ccccc34)C[C@H]2CO)n1	-22.6%	i	-5.7	19.5%
CC1(C(=O)N2CCC(c3ccccc3)CC2)CCc2cnc(N3CCOCC3)nc21 (centres undefined)	-14.1%[87.6 µM]	31.6µM*	4.0	?
COc1ccc(NC(=O)Cn2c(N(C)Cc3ccccc3)nc(C)cc2=O)cc1OC	-13.7%	i	5.2	?
COC(=O)[C@@H]1Cc2c([nH]c3ccccc23)[C@H]2C[C@@H](NCCNC(C)=O)C[C@@H](c3ccccc3F)N21	3.7%	?	-12.2	24.5%
COC1CCN(C(=O)C2(C)CN(Cc3ccccc3)Cc3ccc(Nc4ccccc4)nc32)CC1 (centres undefined)	-22.2%	31.6µM*	6.8	-20.9%
O=C(c1cccs1)N1CCCCCCC1	nt	i	nt	nt
